From PubChem BioAssay
EWS-Fli block – inhibitors of EWS/Fli oncoprotein transcriptional activity | A673 NR0B1-luciferase reporter, viability-normalised | inhibition, % at 12.6 µM | 350,000 compounds, 0.67% hits;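 active = mean inhibition of at least 50% after viability correction, with every replicate also passing that limit; inconclusive = mean reaches 50% but only one of two replicates passes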;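 also: firefly luciferase signal divided by Alamar Blue viability fluorescence both relative to DMSO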
PAX8 inh HTS – inhibitors of PAX8 transcriptional activity in RMG-I cells; RMG-I TPO-luciferase reporter, SteadyGlo, 24 h; inhibition, % at 12.6 µM; 360,000 compounds, 1.2% hits; AID 652154;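 active = mean replicate inhibition at least 60% with every replicate also reaching 60%; inconclusive = only one of the two criteria is met; inactive = mean below 60% and not all replicates reaching 60%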;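 also: luciferase light reporting Pax8 driven TPO promoter activity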
TRPM1 prom inh – reduces MITF-dependent TRPM1 promoter luciferase signal; SK-MEL-5 TRPM1 promoter luciferase, 24 h; inhibition, % at 12.5 µM; 330,000 compounds, 0.83% hits; AID 488899;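 active = mean inhibition across replicates of 60% or more, whatever share of single replicates reaches that level; inconclusive = some that reach 60%, reason not given; inactive = mean inhibition across replicates below 60%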
esBAF inh – inhibitors of esBAF chromatin remodeling in mouse ES cells | 350,000 compounds, 2% hits | Bmi1-luciferase knock-in reporter, 24 h; 100% = twice the neutral-well signal | reporter increase, % at 12.5 µM; in the data active = activation above about 40%; inconclusive = no clear call, values can overlap the other calls;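 also: a rise in the Bmi1 reporter signal indicates esBAF inhibition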
MITF act – MITF TRPM1 promoter activation in melanoma cells | SK-MEL-5 TRPM1-promoter luciferase, 24 h; % of positive control, neutral wells = 0 | activation, % at 12.5 µM | 300,000 compounds, 0.75% hits | AID 588334;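 active = mean activation of at least 80% with every replicate also reaching 80%; inconclusive = mean reaches 80% but some replicate falls short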
Wnt bcat act – activators of Wnt/beta-catenin signaling. 300,000 compounds, 1.2% hits. activation, % at 9.35 µM. Wnt/beta-catenin reporter cell assay, activator, plate reader; in the data active = activation above about 30%, passing the limit was not always enough; inconclusive = no clear call, values can overlap the other calls
Hits are given with their value. Rows were chosen to be rich in hits. Some 4% of all compounds tested hit in one or more screens of this group.

For COc1ccc(NC(=O)C2Cc3c(-c4cccc(NC(C)=O)c4)ccnc3O2)cn1 (stereo not drawn) the results were EWS-Fli block 63, PAX8 inh HTS inactive, esBAF inh inactive and Wnt bcat act inactive.
Screening C[C@H]1CCCCO[C@@H](CN(C)Cc2ccc(C(F)(F)F)cc2)[C@@H](C)CN([C@@H](C)CO)C(=O)c2cc(NC(=O)C3CCCCC3)ccc2O1 returned EWS-Fli block inactive, PAX8 inh HTS inactive and esBAF inh inactive.
For CO[C@@H]1CN(C)C(=O)c2cc(NC(C)=O)ccc2OC[C@H](C)N(CC2CC2)C[C@H]1C the results were EWS-Fli block inactive, PAX8 inh HTS inactive and esBAF inh inactive.
For CCOC(=O)N1C(=O)[C@](c2ccc(Cl)cc2)(C(C)C)N1C(=O)OCC the results were EWS-Fli block inactive, PAX8 inh HTS inactive, TRPM1 prom inh inactive, esBAF inh inactive, MITF act inactive and Wnt bcat act inactive.
Screening COC(=O)C[C@H]1CC[C@H]2[C@@H](COc3ccc(NS(=O)(=O)c4ccccc4F)cc3C(=O)N2C)O1 returned EWS-Fli block inactive.
CCOc1ccc(-n2c(-c3ccc(Cl)cc3)c[n+]3c2SCC3)cc1 was read as EWS-Fli block inactive, PAX8 inh HTS 86, TRPM1 prom inh inactive, MITF act inactive and Wnt bcat act inactive.
For O=C1C(N2CCOCC2)=C(n2nnc3ccccc32)C(=O)c2ccccc21 the results were PAX8 inh HTS 82.5, TRPM1 prom inh 97.5, esBAF inh inactive, MITF act inactive and Wnt bcat act inactive.
CC(C)C[C@H](NC(=O)c1nc[nH]c1C(=O)NC(c1ccccc1)c1ccccc1)C(=O)OC(C)(C)C was read as EWS-Fli block inactive, PAX8 inh HTS 67, TRPM1 prom inh inactive, esBAF inh inactive, MITF act inactive and Wnt bcat act inactive.
Screening COc1ccccc1C(=O)Nc1nc(-c2ccc(S(=O)(=O)N3CCOCC3)cc2)cs1 returned TRPM1 prom inh 81, esBAF inh inactive and MITF act inactive.
`O=C1CC(/C=C/c2ccncc2)=Nc2ccccc2N1` gave EWS-Fli block inactive, PAX8 inh HTS inactive, TRPM1 prom inh inactive, esBAF inh 88.2, MITF act inactive and Wnt bcat act inactive.
Screening COc1ccc2c3c([nH]c2c1)[C@H](CO)N(S(C)(=O)=O)CC31CN(CC2CC2)C1 returned EWS-Fli block inactive.
Screening C[C@@H]1CCCCO[C@@H](CN(C)Cc2ccc(Cl)c(Cl)c2)[C@@H](C)CN([C@@H](C)CO)C(=O)c2cc(NC(=O)Nc3ccc(F)cc3)ccc2O1 returned EWS-Fli block inactive, PAX8 inh HTS inactive and esBAF inh inactive.
`COCC#Cc1cnc2c(c1)C(=O)N([C@H](C)CO)C[C@H](C)[C@H](CN(C)C(=O)C1CC1)O2` gave EWS-Fli block inactive.
CCCCC(CC)CO (stereo not drawn) was read as EWS-Fli block inactive, TRPM1 prom inh inactive, esBAF inh inactive, MITF act inactive and Wnt bcat act inactive.
CC(=O)Nc1cccc(C(=O)OCC(=O)c2ccccc2Cl)c1 was read as EWS-Fli block inactive, PAX8 inh HTS inactive, TRPM1 prom inh inactive, MITF act inactive and Wnt bcat act 46.7.
Screening CCCc1cc(C(=O)Nc2ccc(CC)cc2)no1 returned EWS-Fli block inactive, PAX8 inh HTS inactive, TRPM1 prom inh inactive, esBAF inh 77.2, MITF act 159.4 and Wnt bcat act 39.5.
CCOC(=O)c1ccc2nc3c(cc2c1)CCS3 was read as TRPM1 prom inh inactive, esBAF inh 50 and MITF act inactive.
For COc1ccc(-c2ccc3n(c2=O)C[C@H]2[C@H](CO)[C@@H](C(=O)NCC4CC4)[C@@H]3N2S(C)(=O)=O)cc1 the results were EWS-Fli block inactive, PAX8 inh HTS inactive and esBAF inh inactive.
Screening Cc1ccc(CN2CCc3[nH]c(=S)[nH]c(=O)c3C2)cc1 returned EWS-Fli block inactive, PAX8 inh HTS inactive, TRPM1 prom inh inactive, esBAF inh inactive, MITF act inactive and Wnt bcat act inactive.
O=C(NCCN1C(=O)C2C3C=CC(C3)C2C1=O)Nc1cccnc1 (stereo not drawn) was read as EWS-Fli block inactive, PAX8 inh HTS inactive, TRPM1 prom inh inactive, esBAF inh inactive, MITF act inactive and Wnt bcat act inactive.
COc1cc(/C=C(/C(=O)c2cccs2)c2nc3ccccc3[nH]2)cc(OC)c1O was read as TRPM1 prom inh inactive and esBAF inh 100.9.
Screening CNC(=O)C[C@@H]1CC[C@H]2[C@H](COc3ccc(NC(=O)Nc4ccccc4OC)cc3C(=O)N2C)O1 returned EWS-Fli block inactive, PAX8 inh HTS inactive and esBAF inh inactive.
